Screening results: PubChem BioAssay, National Center for Advancing Translational Sciences (NCATS)
In the library only some 12% were active in any assay of this set; here they are far more common.
Lassa entry inh: qHTS for Inhibitors of binding or entry into cells for Lassa Virus | Lassa virus pseudotype entry inhibition, cell reporter | Potency, µM (titrated, usually from 37.9 µM), for inactives: top-dose activity change, negative = inhibition, actives largely listed as inhibitors | hit rate 1.2% among 300,000 | AID 540256, 2011; calls by dose curve; tested in HEK293 cells; also: potency is read from the fitted curve at half-maximal effect; % is scaled to controls: 0 for no effect and ±100 for the full control effect; nearly all actives have a fitted effect of over 50% in size
MARV entry inh: qHTS for inhibitors of binding or entry into cells for Marburg Virus | Marburg virus pseudotyped entry inhibition, cell reporter | Potency, µM (top dose mostly 37.8 µM), without a hit: at the top dose activity change, negative = inhibition, hits mostly inhibitors | hit rate 1.8% among 300,000; calls by dose curve; tested in HEK293 cells; also: potency is read from the fitted curve at half-maximal effect; % is scaled to controls: 0 for no effect and ±100 for the full control effect
Shiga toxin inh: A qHTS for Small Molecule Inhibitors of Shiga Toxin. Vero cells, Shiga toxin protein synthesis inhibition reporter. inhibition, % at 38.7 µM. hit rate 9.2% among 290,000; in the data active = inhibition mostly above about 28%, no sharp cut-off; inactive = mostly below about 43%; also: 0% is about no effect
CHX counter: Cycloheximide Counterscreen for Small Molecule Inhibitors of Shiga Toxin; hit rate 12% among 300,000; cell reporter, cycloheximide protein synthesis inhibition counterscreen; AID 2314, 2010; max response, %; in the data active = max response mostly above about 13%, no sharp cut-off; inactive = mostly below about 14%; also: read at 38.3 µM for the half of the compounds with a filed dose; 0% is about no effect
Starred values were filed as active, the others as inactive; ? = inconclusive; / = not tested or not shown; [ ] = another dose, or the depositor's remark.

SMILES | Lassa entry inh | MARV entry inh | Shiga toxin inh | CHX counter
CCOc1ccccc1-c1nnc2n1N=C(c1cc(OC)ccc1OC)CS2 | / | / | 1.8 | 6.7
CN1C(=O)C(N=Nc2ccccc2C(=O)O)N(C)C1=S (centres undefined) | 10.3% | 16.5%[46.1 µM] | 28.1 | 8.2
O=C(/C=C/c1ccccc1)Nc1sc2c(c1C(=O)O)CCC2 | / | / | 40.7* | 25.4*
O=C1c2ccccc2NC(c2ccc(O)cc2)N1/N=C/c1ccc(O)cc1 (centres undefined) | ? | ? | 43.4* | 18.6*
Cc1cc2c(cc1NS(=O)(=O)c1ccc(NC(=O)CC(C)C)cc1)n(C)c(=O)c(=O)n2C | -20.6%[46.1 µM] | / | / | /
O=C(NCC(O)c1ccc([N+](=O)[O-])cc1)C1=COCCO1 (centres undefined) | 2.0% | 0.1% | / | /
C=C(C)Cn1c(-c2ccncc2)n[nH]c1=S | -0.3% | ? | -4.6 | -5.0
CCOC(=O)N1CCN(C(=O)c2ccc(Cn3c(=S)[nH]c4ccc(Br)cc4c3=O)cc2)CC1 | 3.98µM* | ? | -3.0 | 0.9
Cc1ccccc1NC(=S)c1ccc2ccccc2n1 | / | / | 96.6* | 47.7*
CCN(Cc1ccncc1)C(=O)c1cc(COc2c(C)cccc2C)on1 | -8.3%[46.1 µM] | 4.2%[46.1 µM] | 41.4* | 10.6*
CC1CCCCC12NC(=O)N(Cc1cc(=O)n3ccsc3n1)C2=O (centres undefined) | / | 0.5% | 2.4 | 30.5*
Cc1ccc(SCCC(=O)NC(C)C)cc1 | -5.8% | ? | 24.7 | 18.9
NNC(=O)c1cc2cc3ccccc3nc2s1 | -20.0% | 2.8% | 67.4 | 45.4*
O=C(CCSc1nnc(-c2ccc(O)cc2)o1)N1CCOCC1 | -12.5% | 3.5% | 36.6 | 7.2
CC(=O)c1cc2ccc(O)cc2oc1=O | / | / | -7.8 | -2.6
O=C(O)CCn1c(SCCc2ccccc2)nc2ccccc21 | 8.3% | -13.6% | / | /
COC(=O)c1ccccc1S(=O)(=O)N1CCC(C(=O)Nc2ccc(N3CCOCC3)cc2)CC1 | -6.7% | 1.3% | / | /
N/C(Cn1nnc(-c2ccccc2)n1)=N\O | 22.5% | -11.3% | 0.7 | -1.3
COc1ccc(N=C2C(=Nc3ccc(OC)cc3)N(c3ccc(OC)cc3)C(=S)N2c2ccccc2)cc1 | -6.9% | 0.0% | 69.6* | 59.6*
O=C(CN(C(=O)c1csnn1)c1cccc(Cl)c1)NCCc1ccccc1 | ? | -27.9%[46.1 µM] | -5.2 | -2.1
O=C(Nc1ccc(F)cc1)Oc1ccc[nH]c1=O | / | / | 24.3* | 16.0*
O=C(NCc1ccccn1)Nc1ccc2c(c1)OCO2 | 21.3% | -7.1% | 101.2* | 57.1*
COc1ccccc1CNC(=O)c1sccc1C | 11.4% | 2.0%[46.1 µM] | 35.1 | 5.7
C=CCNC(=O)COc1ccc(Oc2ccccc2)cc1 | 0.3% | -0.2%[46.1 µM] | 64.2* | 51.7*
Cc1ccc(Cl)cc1NC(=O)C1CCCN(S(C)(=O)=O)C1 (centres undefined) | / | / | 0.7 | 1.4
SMILES | Lassa entry inh | MARV entry inh | Shiga toxin inh | CHX counter
O=C(CCn1c(=S)oc2ccccc21)Nc1ccccc1Br | / | / | -2.5 | -2.0
Cc1ccc(C)c(NC(=O)Cn2nnc(C(=O)NCc3cccs3)c2N)c1 | -23.9% | ? | -15.6 | 0.8
Cc1ccc(CNCC(O)(c2ccccc2)c2ccc(Cl)cc2)cc1 (centres undefined) | -15.3%[46.1 µM] | 10µM* | 8.9 | -1.5
O=C(O)c1ccccc1C(=O)NNc1cccc(Cl)n1 | 13.3% | ? | 97.5* | 48.8*
CSCCC(=O)N1CCCC(CNC(=O)c2ccc(-c3ccccc3)cc2)C1 (centres undefined) | / | / | 17.5 | 12.4
Cc1ccc(-c2cn(-c3cccc(Cl)c3)c(S(=O)(=O)CC(=O)Nc3ccccc3F)n2)cc1 | -6.5%[46.1 µM] | -1.0%[46.1 µM] | / | /
O=C(Nc1ccc(F)c(F)c1)C1CCN(S(=O)(=O)c2cccs2)CC1 | -14.6% | ? | / | /
O=C(NCc1ccccn1)Nc1ccccc1F | / | / | 48.8* | 20.7*
COc1ccc(-c2nnc(SCC(=O)c3cccs3)o2)cc1 | -27.7% | 6.6% | 94.8* | 29.3*
COC(=O)c1nn(-c2ccc(-c3ccccc3)cc2)cc1O | ? | ? | 22.3 | 29.4*
O=c1[nH]c2ccccc2n1CCCN1CCN(C(c2ccccc2)c2ccccc2)CC1 | 18.4µM* | 12.6µM* | -3.6 | -6.1
Cc1ccc(OCCN2CCOCC2)cc1C | 28.0% | 26.9% | 39.6 | 16.8*
Cc1ccc2nc(SCC(=O)c3c(C)[nH]c4ccccc34)[nH]c2c1 | 18.4% | -20.0% | 32.9 | 21.1*
S=c1nc(NCc2ccc3c(c2)OCO3)c2ccccc2[nH]1 | / | / | 0.5 | 13.2
Cc1ccc(C(=O)N/N=C\c2ccc[nH]2)cc1[N+](=O)[O-] | 8.91µM* | 4.47µM* | 13.3 | 8.8
CCCCC(=O)Nc1cccc(NC(=O)c2ccc3c(c2)OCO3)c1 | -6.1% | -5.0% | 11.8 | 13.6*
CCOC(=O)c1cnc(SCc2nc(N)nc(Nc3ccccc3OC)n2)nc1N | / | 1.6% | -6.3 | -1.9
Nc1c(C(=O)Nc2ccc(Cl)cc2)oc2ccccc12 | / | / | 175.1* | 55.0*
CC(=O)c1sc(Nc2cccc(C)c2)nc1C | / | ? | 91.1* | 46.1*
O=C(c1ccc(Br)o1)N1CCCc2ccccc21 | 9.3% | 27.6% | 4.1 | -2.2
Cc1ccc2nc(NC(=O)c3ccc(Cl)s3)sc2c1 | / | / | 50.7* | 25.0*
CCc1ccc(-c2cn3c(n2)SCC3)cc1 | -15.3%[46.1 µM] | ? | 67.7* | 47.4*
OC(CN1CCN(c2ccccc2F)CC1)c1ccc(F)cc1 (centres undefined) | 5.1%[46.1 µM] | 11.0%[46.1 µM] | 12.0 | 9.9*
COc1cccc(N2CCN(C(=O)CCSCc3ccccc3F)CC2)c1 | 12.3% | 29.5%[46.1 µM] | 20.5 | -6.0
CCOC(=O)C1CCCN(C2=NC(=O)/C(=C/c3ccc(N(C)C)cc3)S2)C1 (centres undefined) | ? | -10.7%[46.1 µM] | 33.4* | 25.7*
SMILES | Lassa entry inh | MARV entry inh | Shiga toxin inh | CHX counter
O=C(Nc1cc2cc([N+](=O)[O-])ccc2oc1=O)c1cccs1 | / | / | 52.3* | 27.7*
CC1CCN(c2oc(-c3ccccc3Cl)nc2C#N)CC1 | -13.2% | 0.0% | 99.4* | 36.6*
CC1CC(C)CN(CC(O)COCCOc2ccc(Br)cc2)C1 (centres undefined) | ? | 13µM* | -5.5 | 4.9
Cc1cc(C)c2c(N)c(C(=O)Nc3ccccc3Br)sc2n1 | / | / | 38.8* | 24.2*
O=C(CSc1nnc(-c2cccs2)o1)c1cccs1 | 13.8% | 16.6% | 88.1* | 92.8*
CCS(=O)CCSc1nc2ccccc2s1 (centres undefined) | -10.1% | 7.9% | 120.6* | 32.0*
O=C(COC(=O)c1ccccc1[N+](=O)[O-])NC(=O)c1ccccc1 | 10.8% | -13.7% | / | /
O=C(NN1CCOCC1)c1ccccc1Br | 0.4%[46.1 µM] | -1.5%[46.1 µM] | 4.7 | -1.7
CCCC[C@H]1CN2[C@@H](CC[C@@H](C)[C@@H]2c2ccc(Br)cc2)C(=O)O1 | / | 1.8%[14.2 µM] | / | /
CC(C)c1ccc2[nH]c(O)c(N=NC(=S)NCCc3ccccc3)c2c1 | / | 2.8% | -7.7 | -0.7
